{
  "source": "the supplement of paper PMC8728848",
  "binders": {"B1": {"name": "EPL1 (Trichoderma atroviride), A0PCX2 (protein)", "chain": "MQLSNLFKLALFTAAVSADTVSYDTGYDDASRSLTVVSCSDGTNGLITRYHWQTQGQIPRFPYIGGAQAVAGWNSPNCGTCWKLTYSGKTIYVLAIDHTAAGFNIGLDAMNALTNGNAVALGRVSATASQVAVSNCGL"}},
  "assay_in_all_cases": "glycan array binding signal (z-score within array); higher = stronger binding",
  "settings_in_all_cases": "glycan notation: IUPAC condensed, linker removed",
  "key": {"[1]": {"biological_target": "GlcNAc(b1-2)[GlcNAc(b1-6)]Man(a1-6)[GlcNAc(b1-4)][GlcNAc(b1-2)Man(a1-3)]Man(b1-4)GlcNAc(b1-4)GlcNAc", "outline": "(§1)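 Columns mapping to the same glycan were averaged after glycan names were converted to IUPAC-condensed notation. The data come from 3228 arrays in the Consortium for Functional Glycomics database, limited to those with an available protein sequence. Binding is reported as a within-array Z-score averaged across arrays of one protein sequence and across linkers.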"}, "[2]": {"biological_target": "GlcNAc(b1-3)Gal(b1-4)GlcNAc(b1-3)Gal(b1-4)GlcNAc(b1-2)Man(a1-3)[GlcNAc(b1-3)Gal(b1-4)GlcNAc(b1-3)Gal(b1-4)GlcNAc(b1-2)Man(a1-6)]Man(b1-4)GlcNAc(b1-4)GlcNAc", "outline": "as §1"}, "[3]": {"biological_target": "GlcNAc(b1-3)Gal(b1-4)GlcNAc(b1-3)Gal(b1-4)GlcNAc(b1-3)Gal(b1-4)GlcNAc(b1-2)Man(a1-3)[GlcNAc(b1-3)Gal(b1-4)GlcNAc(b1-3)Gal(b1-4)GlcNAc(b1-3)Gal(b1-4)GlcNAc(b1-2)Man(a1-6)]Man(b1-4)GlcNAc(b1-4)[Fuc(a1-6)]GlcNAc", "outline": "as §1"}, "[4]": {"biological_target": "GlcNAc(b1-3)Gal(b1-4)GlcNAc(b1-3)Gal(b1-4)GlcNAc(b1-3)Gal(b1-4)GlcNAc(b1-2)[GlcNAc(b1-3)Gal(b1-4)GlcNAc(b1-3)Gal(b1-4)GlcNAc(b1-3)Gal(b1-4)GlcNAc(b1-6)]Man(a1-6)[GlcNAc(b1-3)Gal(b1-4)GlcNAc(b1-3)Gal(b1-4)GlcNAc(b1-3)Gal(b1-4)GlcNAc(b1-2)Man(a1-3)]Man(b1-4)GlcNAc(b1-4)[Fuc(a1-6)]GlcNAc", "outline": "as §1"}, "[5]": {"biological_target": "Man(a1-2)Man(a1-2)Man(a1-3)Man", "outline": "as §1"}, "MurNAc(b1-4)GlcNAc": {"biological_target": "MurNAc(b1-4)GlcNAc", "outline": "as §1"}, "[6]": {"biological_target": "Neu5Ac(a2-3)Gal(b1-3)GlcNAc(b1-2)Man", "outline": "as §1"}, "[7]": {"biological_target": "Neu5Ac(a2-3)Gal(b1-4)GlcNAc(b1-2)Man(a1-3)[GlcNAc(b1-4)][Neu5Ac(a2-3)Gal(b1-4)GlcNAc(b1-2)Man(a1-6)]Man(b1-4)GlcNAc(b1-4)GlcNAc", "outline": "as §1"}, "[8]": {"biological_target": "Neu5Ac(a2-3)Gal(b1-4)GlcNAc(b1-6)[Neu5Ac(a2-3)Gal(b1-3)]GalNAc", "outline": "as §1"}, "[9]": {"biological_target": "Neu5Ac(a2-3)Gal(b1-4)[Fuc(a1-3)]GlcNAc(b1-2)Man", "outline": "as §1"}, "[10]": {"biological_target": "Neu5Ac(a2-3)Gal(b1-4)[Fuc(a1-3)]GlcNAc(b1-3)GalNAc", "outline": "as §1"}, "[11]": {"biological_target": "Neu5Ac(a2-3)Gal(b1-4)[Fuc(a1-3)]GlcNAc(b1-6)[Neu5Ac(a2-3)Gal(b1-3)]GalNAc", "outline": "as §1"}, "[12]": {"biological_target": "Neu5Ac(a2-3)GalNAc(b1-4)GlcNAc", "outline": "as §1"}, "Neu5Ac(a2-6)Gal": {"biological_target": "Neu5Ac(a2-6)Gal", "outline": "as §1"}, "[13]": {"biological_target": "Neu5Ac(a2-6)Gal(b1-4)GlcNAc(b1-2)Man(a1-3)[GlcNAc(b1-2)Man(a1-6)]Man(b1-4)GlcNAc(b1-4)GlcNAc", "outline": "as §1"}, "[14]": {"biological_target": "Neu5Ac(a2-6)Gal(b1-4)GlcNAc(b1-2)Man(a1-6)[GlcNAc(b1-2)Man(a1-3)]Man(b1-4)GlcNAc(b1-4)GlcNAc", "outline": "as §1"}, "[15]": {"biological_target": "Neu5Ac(a2-6)Gal(b1-4)GlcNAc(b1-2)Man(a1-6)[Man(a1-3)]Man(b1-4)GlcNAc(b1-4)GlcNAc", "outline": "as §1"}, "[16]": {"biological_target": "Neu5Ac(a2-6)Gal(b1-4)GlcNAc(b1-3)Gal(b1-4)GlcNAc(b1-3)Gal(b1-4)GlcNAc(b1-2)Man(a1-3)[Neu5Ac(a2-6)Gal(b1-4)GlcNAc(b1-3)Gal(b1-4)GlcNAc(b1-3)Gal(b1-4)GlcNAc(b1-2)Man(a1-6)]GalNAc", "outline": "as §1"}, "[17]": {"biological_target": "Neu5Ac(a2-6)Gal(b1-4)GlcNAc(b1-3)Gal(b1-4)[Fuc(a1-3)]GlcNAc(b1-3)Gal(b1-4)[Fuc(a1-3)]GlcNAc", "outline": "as §1"}, "[18]": {"biological_target": "Neu5Ac(a2-6)Gal(b1-4)GlcNAc6S", "outline": "as §1"}, "Neu5Gc(a2-3)Gal(b1-4)Glc": {"biological_target": "Neu5Gc(a2-3)Gal(b1-4)Glc", "outline": "as §1"}, "[19]": {"biological_target": "Neu5Gc(a2-3)Gal(b1-4)GlcNAc(b1-3)Gal(b1-4)GlcNAc(b1-2)Man(a1-3)[Neu5Gc(a2-3)Gal(b1-4)GlcNAc(b1-3)Gal(b1-4)GlcNAc(b1-2)Man(a1-6)]Man(b1-4)GlcNAc(b1-4)GlcNAc", "outline": "as §1"}, "[20]": {"biological_target": "Neu5Gc(a2-8)Neu5Ac(a2-3)Gal(b1-4)GlcNAc", "outline": "as §1"}},
  "note": "Many of the other results were omitted from the sample, so the strongest signals are more common in it than they were.",
  "data": [
    {"binder": "B1", "values": [
      {"measurement": "glycan array binding signal (z-score)", "setting": "[1]", "value": -0.514},
      {"measurement": "glycan array binding signal (z-score)", "setting": "[2]", "value": 0.862},
      {"measurement": "glycan array binding signal (z-score)", "setting": "[3]", "value": 0.866},
      {"measurement": "glycan array binding signal (z-score)", "setting": "[4]", "value": 0.127},
      {"measurement": "glycan array binding signal (z-score)", "setting": "[5]", "value": -0.108},
      {"measurement": "glycan array binding signal (z-score)", "setting": "MurNAc(b1-4)GlcNAc", "value": -0.51},
      {"measurement": "glycan array binding signal (z-score)", "setting": "[6]", "value": -0.068},
      {"measurement": "glycan array binding signal (z-score)", "setting": "[7]", "value": -0.469},
      {"measurement": "glycan array binding signal (z-score)", "setting": "[8]", "value": -0.379},
      {"measurement": "glycan array binding signal (z-score)", "setting": "[9]", "value": -0.347},
      {"measurement": "glycan array binding signal (z-score)", "setting": "[10]", "value": 1.06},
      {"measurement": "glycan array binding signal (z-score)", "setting": "[11]", "value": 0.767},
      {"measurement": "glycan array binding signal (z-score)", "setting": "[12]", "value": -0.428},
      {"measurement": "glycan array binding signal (z-score)", "setting": "Neu5Ac(a2-6)Gal", "value": -0.387},
      {"measurement": "glycan array binding signal (z-score)", "setting": "[13]", "value": -0.298},
      {"measurement": "glycan array binding signal (z-score)", "setting": "[14]", "value": -0.056},
      {"measurement": "glycan array binding signal (z-score)", "setting": "[15]", "value": -0.436},
      {"measurement": "glycan array binding signal (z-score)", "setting": "[16]", "value": 0.008},
      {"measurement": "glycan array binding signal (z-score)", "setting": "[17]", "value": -0.291},
      {"measurement": "glycan array binding signal (z-score)", "setting": "[18]", "value": 0.855},
      {"measurement": "glycan array binding signal (z-score)", "setting": "Neu5Gc(a2-3)Gal(b1-4)Glc", "value": -0.246},
      {"measurement": "glycan array binding signal (z-score)", "setting": "[19]", "value": 0.362},
      {"measurement": "glycan array binding signal (z-score)", "setting": "[20]", "value": -0.344}
    ]}
  ]
}
